Among all 390,000 compounds or so, about 17,000 (4.4%) were called active. Inconclusive results (about 8%) are left out. For the sample, actives were picked, then their nearest neighbours and some compounds at random. A number with no mark means an inactive call. Calls come from the whole dose curve; as a rule, active = well fitted inhibition curve with a large enough effect; inconclusive = small, poorly fitted or top-dose-only effect; inactive = no such curve, though single readings can be large or run the other way.
Biological target: Lysine-specific demethylase 4A (Homo sapiens) (UniProt O75164)
Sequence (O75164 whole entry, looked up, the tested form may be a part): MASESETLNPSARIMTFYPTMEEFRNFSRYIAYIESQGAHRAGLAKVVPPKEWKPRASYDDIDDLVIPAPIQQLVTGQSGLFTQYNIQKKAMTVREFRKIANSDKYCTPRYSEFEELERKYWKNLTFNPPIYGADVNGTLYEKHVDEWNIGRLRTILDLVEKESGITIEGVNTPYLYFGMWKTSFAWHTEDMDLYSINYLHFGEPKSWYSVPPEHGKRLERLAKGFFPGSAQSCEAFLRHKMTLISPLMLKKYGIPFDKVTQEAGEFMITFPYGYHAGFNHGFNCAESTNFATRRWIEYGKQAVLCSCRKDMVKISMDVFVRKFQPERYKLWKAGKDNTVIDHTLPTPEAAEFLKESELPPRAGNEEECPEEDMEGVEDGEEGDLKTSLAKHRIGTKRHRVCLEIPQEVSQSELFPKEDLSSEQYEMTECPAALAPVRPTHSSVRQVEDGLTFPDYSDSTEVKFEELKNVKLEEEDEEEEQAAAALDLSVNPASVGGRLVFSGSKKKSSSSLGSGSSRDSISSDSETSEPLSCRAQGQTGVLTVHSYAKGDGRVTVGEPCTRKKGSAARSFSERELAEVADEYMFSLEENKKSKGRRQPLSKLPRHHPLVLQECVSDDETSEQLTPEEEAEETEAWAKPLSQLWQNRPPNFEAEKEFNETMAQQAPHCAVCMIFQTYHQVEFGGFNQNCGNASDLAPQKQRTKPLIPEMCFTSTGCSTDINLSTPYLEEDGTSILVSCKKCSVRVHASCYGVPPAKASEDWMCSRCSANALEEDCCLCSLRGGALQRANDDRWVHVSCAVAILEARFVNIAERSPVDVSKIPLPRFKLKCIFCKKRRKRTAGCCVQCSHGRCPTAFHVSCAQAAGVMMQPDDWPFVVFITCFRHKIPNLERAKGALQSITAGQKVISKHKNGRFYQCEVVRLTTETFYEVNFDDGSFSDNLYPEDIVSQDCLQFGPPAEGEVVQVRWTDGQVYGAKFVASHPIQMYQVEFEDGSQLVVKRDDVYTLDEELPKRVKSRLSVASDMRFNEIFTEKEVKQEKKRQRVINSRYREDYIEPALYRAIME
Assay: qHTS Assay for Inhibitors of JMJD2A-Tudor Domain; note: nearly all actives have a fitted effect of over 50% in size
Conditions: AlphaScreen JMJD2A-Tudor / H3K4me3 peptide binding; series mostly up to 114 µM; activity change, negative = inhibition: at the top concentration
% is set by controls: 0 for no effect and ±100 for the full control effect; potency is the fitted concentration of half-maximal effect.

Q: With `COC(=O)c1cc(S(=O)(=O)N2CCN(c3cc(Cl)ccc3C)CC2)c[nH]1` as the compound, how does the “activity change, negative = inhibition” value read?
A: -12.8%

Q: `Fc1ccc(/C=N/n2c(COc3ccccc3)n[nH]c2=S)cc1` was tested. Which Potency did it give?
A: 56.2 µM (active)

Q: For `Cc1ccc(NC(=O)c2ccc(CSc3ncnc4nc[nH]c34)cc2)c(C)c1`, which “activity change, negative = inhibition” value is on record?
A: -6.81%

Q: `COC(=O)c1c(NC(=O)C(=O)N2CCCCC2)sc2c1CC(C)(C)OC2` was tested. Which “activity change, negative = inhibition” value did it give?
A: -1.38%

Q: For `Cc1cc(C)cc(NC(c2nnc(-c3cccc(F)c3)o2)c2ccc(F)cc2Cl)c1` (stereo not given), which “activity change, negative = inhibition” value is on record?
A: -17.8%

Q: With `Oc1ccccc1CN1CCN(C(c2ccccc2)c2ccccc2)CC1` as the compound, how does the Potency read?
A: 56.2 µM (active)

Q: Which “activity change, negative = inhibition” value does the source give for `O=C(CCc1cn(Cc2ccc(F)cc2)c2ccccc12)NC1CCCCC1` here?
A: -12.8%

Q: `Cc1ccc2c(c1)C1CN(C)CCC1N2C(=S)Nc1ccc(OC(F)F)cc1` (stereo not given) was tested. Which “activity change, negative = inhibition” value did it give?
A: -26.8%

Q: For `Cc1ccccc1Nc1nc(N)nc(CSc2nnc3ccccn23)n1`, which “activity change, negative = inhibition” value is on record?
A: -1.03%

Q: How did the “activity change, negative = inhibition” value turn out when `Cc1ccc(Nc2nc(Cl)c(C=O)s2)cc1` was run?
A: 1.05%

Q: `O=C(Nc1nnc(Cc2ccc(Cl)cc2)s1)c1cccnc1` was tested. Which “activity change, negative = inhibition” value did it give?
A: -2.94%

Q: With `Cc1c(CN2CCC(CO)(CCOc3ccccc3)CC2)[nH]c2ccc(Cl)cc12` as the compound, how does the Potency read?
A: 50.1 µM (active)

Q: `CCc1ccccc1NC(=O)N1CCC2(CC1)Oc1ccccc1C(=O)N2Cc1ccccc1F` was tested. Which “activity change, negative = inhibition” value did it give?
A: -9.82%

Q: How did the “activity change, negative = inhibition” value turn out when `Cc1cccc(C)c1-n1ncc(C(=O)NCCCN2CCCCC2)c1C1CCN(C(=O)OC(C)(C)C)CC1` was run?
A: 1.94%

Q: Which “activity change, negative = inhibition” value does the source give for `Cc1cccc(-n2ncc(C(=O)N3CCC(C)CC3)c2C2CCN(C(=O)OC(C)(C)C)CC2)c1` here?
A: -5.18%

Q: How did the “activity change, negative = inhibition” value turn out when `O=S(=O)(NCCc1ccncc1)c1ccccc1` was run?
A: -7.32%

Q: Which “activity change, negative = inhibition” value does the source give for `Cc1ccc2oc3c(c(=O)c2c1)C(c1ccc([N+](=O)[O-])cc1)N(CCCN1CCOCC1)C3=O` (stereo not given) here?
A: -12.9%

Q: For `COc1cccc(NC(=O)Cn2c(=O)cc(C)c3c(C)nn(-c4cccc(F)c4)c32)c1`, which “activity change, negative = inhibition” value is on record?
A: -6%

Q: For `CSc1ccc(C2C(C(=O)Nc3ccccc3)=C(C)Nc3nc4ccccc4n32)cc1` (stereo not given), which “activity change, negative = inhibition” value is on record?
A: -12.3%

Q: How did the “activity change, negative = inhibition” value turn out when `O=c1cc(COc2cccc(C(F)(F)F)c2)nc2sc3c(n12)CCCC3` was run?
A: -17.9%

Q: `Oc1c(C=Nc2cccc3nsnc23)ccc2ccccc12` was tested. Which Potency did it give?
A: 89.1 µM (active)

Q: Which “activity change, negative = inhibition” value does the source give for `CC(=O)OCC(NC(=O)C(Cc1ccccc1)NC(=O)OC(C)(C)C)C1OC(n2ccc(=O)[nH]c2=O)C(OC(C)=O)C1OC(C)=O` (stereo not given) here?
A: 2.76%

Q: `COc1ccc2c(CNCCc3ccccc3C)c(C(=O)O)n(Cc3ccccc3C)c2c1` was tested. Which “activity change, negative = inhibition” value did it give?
A: -8.42%

Q: Which “activity change, negative = inhibition” value does the source give for `O=S(=O)(c1ccccc1)N1CCc2ccccc21` here?
A: 11.8%

Q: With `O=C(NCc1ccc2c(c1)CCN2C(=O)c1ccccc1)Nc1cc(F)ccc1F` as the compound, how does the “activity change, negative = inhibition” value read?
A: -25.3%

Q: `NC(=O)C1CCN(C(=O)c2ccc3c(=O)n(Cc4cccc(Br)c4)c(=S)[nH]c3c2)CC1` was tested. Which “activity change, negative = inhibition” value did it give?
A: -31.2%

Q: How did the Potency turn out when `O=C(Nc1ccc(-n2ccnc2P(=O)(O)c2ccccc2)cc1)c1ccccc1Br` was run?
A: 8.91 µM (active)

Q: For `Cc1nc(CNc2ncnc3ccc(-c4ccc5c(c4)OCO5)cc23)cs1`, which Potency is on record?
A: 79.4 µM (active)

Q: Which Potency does the source give for `COC(=O)c1ccc(/C=N/N2C(C)CCCC2C)cc1` (stereo not given) here?
A: 63.1 µM (active)

Q: For `Cc1ccc(NC(=O)NNC(=O)c2sccc2-n2cccc2)cc1`, which “activity change, negative = inhibition” value is on record?
A: -27%

Q: For `COc1ccc(CNC(=O)COC(=O)C(CCSC)N2C(=O)c3ccccc3C2=O)cc1` (stereo not given), which “activity change, negative = inhibition” value is on record?
A: -34%

Q: How did the “activity change, negative = inhibition” value turn out when `CCN(c1ccccc1)S(=O)(=O)c1ccc(NC(=O)C(C)(C)C)cc1` was run?
A: -16%

Q: For `CCN(CC)CCNc1ncnc2c1cnn2-c1cc(Cl)ccc1C`, which “activity change, negative = inhibition” value is on record?
A: -26.6%

Q: Which “activity change, negative = inhibition” value does the source give for `Cc1ccc(OCC(=O)Nc2ccc(OCc3cc(=O)n4c(C)csc4n3)cc2)cc1C` here?
A: -23.8%

Q: How did the “activity change, negative = inhibition” value turn out when `CN(C(=O)CSc1nc2ccc(NC(=O)COc3ccccc3)cc2s1)c1ccccc1` was run?
A: -15.6%

Q: With `Cn1c(SCC(=O)N2CCCC2)nnc1-c1ccc2c(c1)OCO2` as the compound, how does the “activity change, negative = inhibition” value read?
A: -0.758%

Q: How did the Potency turn out when `Cc1ccnc(-n2sc3ccccc3c2=O)n1` was run?
A: 6.31 µM (active)

Q: `COCCNc1ncnc2c1c(-c1ccccc1)cn2-c1ccc(C)c(Cl)c1` was tested. Which “activity change, negative = inhibition” value did it give?
A: -28.7%

Q: With `O=C(NC1CCCCC1)c1ccc2c(c1)N(Cc1ccc(Cl)cc1)C(=O)c1ccccc1S2=O` (stereo not given) as the compound, how does the “activity change, negative = inhibition” value read?
A: -18.2%

Q: `CCOc1ccc(OCC)c(NC(=O)c2cc(C)nc3c2c(C)nn3-c2cccc(Cl)c2C)c1` was tested. Which “activity change, negative = inhibition” value did it give?
A: 2.27%

Q: How did the “activity change, negative = inhibition” value turn out when `COc1ccccc1OCCOc1ccc(/C=C2\C(=N)N3N=C(C)SC3=NC2=O)cc1` was run?
A: -14.5%

Q: With `O=C(NCCc1ccc(Cl)cc1)c1ccc2nc(CCc3ccccc3)oc2c1` as the compound, how does the “activity change, negative = inhibition” value read?
A: -6.71%

Q: `CN(C)CCOc1cccc(Br)c1` was tested. Which Potency did it give?
A: 3.55 µM (active)

Q: How did the “activity change, negative = inhibition” value turn out when `CN(CCOc1ccc(CC2SC(=O)NC2=O)cc1)c1ccccn1` (stereo not given) was run?
A: -14.4%

Q: Which Potency does the source give for `CCn1c2ccccc2c2cc(NC(=O)CNC)ccc21` here?
A: 1 µM (active)

Q: For `COc1ccccc1CNCc1ccc(C(=O)O)s1`, which “activity change, negative = inhibition” value is on record?
A: -5.03%

Q: Which “activity change, negative = inhibition” value does the source give for `Cc1csc2nc(COc3ccc(NC(=O)COc4ccccc4)cc3)cc(=O)n12` here?
A: -17.5%

Q: With `CCOCCCNC(=O)c1c(NC(=O)Cc2coc3c(C)c(C)ccc23)sc2c1CCC2` as the compound, how does the “activity change, negative = inhibition” value read?
A: -26.7%

Q: `O=C(CC1Sc2ccccc2NC1=O)NNc1ccc(Cl)c(Cl)c1` (stereo not given) was tested. Which “activity change, negative = inhibition” value did it give?
A: -9.09%

Q: How did the “activity change, negative = inhibition” value turn out when `OC(COc1ccccc1)CN1CCN(c2cccc(Cl)c2)CC1` (stereo not given) was run?
A: -26.4%

Q: How did the Potency turn out when `CCOc1ccc(-c2n[nH]c(=S)n2/N=C/c2cc3c(cc2[N+](=O)[O-])OCO3)cc1` was run?
A: 17.8 µM (active)

Q: Which “activity change, negative = inhibition” value does the source give for `CCOc1cccc(NC(=O)c2ccc(F)c(S(=O)(=O)N(CC)c3cccc(C)c3)c2)c1` here?
A: 4.89%

Q: For `C/C(CC(=O)NC(C)c1ccccc1)=N\NC(N)=S` (stereo not given), which Potency is on record?
A: 31.6 µM (active)

Q: How did the “activity change, negative = inhibition” value turn out when `COc1ccccc1NC(=O)CSc1oc(-c2ccco2)nc1S(=O)(=O)c1ccc(Br)cc1` was run?
A: -23.2%

Q: `O=C1c2ccccc2-c2ncnc3c(N4CCOCC4)cc(N4CCOCC4)c1c23` was tested. Which Potency did it give?
A: 44.7 µM (active)

Q: With `O=c1cc(CO)oc(CN2CCC(Cc3ccccc3)CC2)c1O` as the compound, how does the “activity change, negative = inhibition” value read?
A: -4.12%

Q: How did the Potency turn out when `N#Cc1ccccc1-n1c(N)c(C(=O)N2CCCC2)sc1=S` was run?
A: 56.2 µM (active)

Q: Which “activity change, negative = inhibition” value does the source give for `CCc1ccc2oc(-c3ccc(C)c(NC(=O)/C=C/c4ccco4)c3)nc2c1` here?
A: -16.7%

Q: Which “activity change, negative = inhibition” value does the source give for `COc1ccc(C2C3=C(CCCC3=O)N(CC(=O)O)C3=C2C(=O)CCC3)cc1` here?
A: -20.6%

Q: For `CCC(=O)Nc1cccc(C(=O)OCc2cc(=O)n3nc(CC)sc3n2)c1`, which “activity change, negative = inhibition” value is on record?
A: -3.97%

Q: Which “activity change, negative = inhibition” value does the source give for `O=C(COc1ccccc1F)Nc1ccc(C(=O)OCc2cc(=O)n3nc(C4CC4)sc3n2)cc1` here?
A: -22.8%

Q: With `O=C(CSc1cccc2cccnc12)N/N=C/c1cccnc1` as the compound, how does the “activity change, negative = inhibition” value read?
A: -4.86%

Q: Which Potency does the source give for `COc1ccc(N2CCN(C(CNS(=O)(=O)c3ccc(C)cc3)c3ccccc3)CC2)cc1` (stereo not given) here?
A: 20 µM (active)

Q: For `COCCNC(=O)c1cc(-c2cccc(Cl)c2)on1`, which “activity change, negative = inhibition” value is on record?
A: -21.2%

Q: Which “activity change, negative = inhibition” value does the source give for `COc1cc(NC(=O)CCn2nc(C)cc2C)cc(OC)c1OC` here?
A: -5%

From PubChem BioAssay AID504339 (National Center for Advancing Translational Sciences (NCATS), 2011)
